Experimental data taken from PubChem BioAssay (NCI).
Compounds without any hit were thinned out: in the full panel of roughly 83,000, 20% have a hit.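 Single-concentration screen, 48 h exposure, 96-well plates. Endpoint: percent growth. Below 10 = active.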 Values without a mark were called inactive. Active and inactive are the calls of the source.

What was measured:
Assay in all cases: NCI-60 one-dose screen, 48 h (100 = growth as untreated, 0 = no growth, -100 = all killed)
HOP-92 NSCLC = details: 10 µM
K-562 leukemia = details: 10 µM
MDA-MB-231 breast = details: 10 µM
LOX IMVI melanoma = details: 10 µM
EKVX NSCLC = details: 10 µM
UO-31 renal = details: 10 µM
CCRF-CEM leukemia = details: 10 µM
MOLT-4 leukemia = details: 10 µM
SR leukemia = details: 10 µM
HS 578T breast = details: 10 µM
NCI/ADR-RES ovarian = details: 10 µM
T-47D breast = details: 10 µM
MDA-MB-468 breast = details: 10 µM unless noted
A549/ATCC NSCLC = details: 10 µM
RXF 393 renal = details: 10 µM
OVCAR-5 ovarian = details: 10 µM

Compound | growth (HOP-92 NSCLC) | growth (K-562 leukemia) | growth (MDA-MB-231 breast) | growth (LOX IMVI melanoma) | growth (EKVX NSCLC) [%] | growth (UO-31 renal) | growth (CCRF-CEM leukemia) | growth (MOLT-4 leukemia) | growth (SR leukemia) | growth (HS 578T breast) | growth (NCI/ADR-RES ovarian) [%] | growth (T-47D breast) | growth (MDA-MB-468 breast) | growth (A549/ATCC NSCLC) | growth (RXF 393 renal) | growth (OVCAR-5 ovarian)
CCOP(=O)(OCC)C(NC(C)=O)C(=O)SCCN (stereo unspecified) | 108% | 100% | 99.2% | 92.1% | 100 | 81% | 100% | 105% | 98.4% | 100% | 105 | 99.6% | 124% | – | – | –
CC[C@]12C=CCN3CC[C@@]4(c5ccc(OC)cc5N(C)[C@H]4[C@@](O)(C(=O)OC)[C@@H]1OC(=O)CCC[P+](c1ccc(C)cc1)(c1ccc(C)cc1)c1ccc(C)cc1)[C@@H]32 | -83.2% (active) | -13.4% (active) | -94.9% (active) | -89.3% (active) | – | -97.4% (active) | -67% (active) | -45.1% (active) | 5.74% (active) | -60.3% (active) | 18.1 | -78.4% (active) | – | -90.3% (active) | -82.8% (active) | -95.9% (active)
O=C(/C=C/c1ccco1)c1nc2ccccc2n1Cc1ccc(Br)cc1 | 3.99% (active) | 7% (active) | – | – | 17.8 | 34.4% | -6.79% (active) | 3.6% (active) | 4.72% (active) | – | 25.7 | 4.25% (active) | -14.5% (active) | – | -1.81% (active) | 57%
CCOP(=O)(CC(F)(F)C(F)(F)F)OCC | -7.91% (active) | 5.12% (active) | 51.1% | -64% (active) | 89.5 | 25.1% | 8.28% (active) | 4% (active) | 4.39% (active) | 82.2% | – | 17.3% | -59.3% (active) | – | – | –
